From PubChem BioAssay come the findings set out here.

For assay [1], the system named is Wnt5a (protein binding on small-molecule microarray). The assay can be described thus: small molecules binding Wnt5a protein – biophysical, small-molecule microarray, 635/667 nm fluorescence, primary screen (AID 1142).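 Further: fluorescence read at 667 nm with signal to noise per printed feature.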 As to conditions: 635 nm fluorescence, higher = more signal.
Assay [2] can be described thus: ATP-based viability of Huh7 replicon cells – cell-based, CellTiter-Glo luminescence, basal, 48 h, cytotoxicity control for HCV replication inhibitor project, primary screen (AID 1143).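 Further: Huh7 hepatoma cells carrying a hepatitis C replication reporter with no stimulus; test concentration not given here.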 The note with it: higher = more signal, called active from +8 up or from −8 down. Background: A replicon is a self-replicating genome or part of one, used to study replication in cells.

Assay [3] in a line: Pseudomonas biofilm growth suppression – PAO1 strain, BacTiter-Glo luminescence, LB-PBS, primary screen (AID 1144). As to conditions: P. aeruginosa PAO1 biofilm, 12 h, higher = more signal.
Assay [4] is described as follows: basal CRE-LacZ reporter activity in PC12 – cell-based, unstimulated, primary screen (AID 1145). The note with it: no forskolin, luminescence, 4.5 h, higher = more signal, called active from +8 up or from −8 down.
A short description of assay [5]: forskolin-driven CRE-LacZ activity in PC12 – cell-based, CRE-LacZ reporter, forskolin-stimulated, primary screen (AID 1146).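 Further: PC12 cells with 6xCRE LacZ reporter stimulated by forskolin 10 µM; beta-galactosidase reporter signal reflecting CREB driven transcription.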 As to conditions: luminescence, 4.5 h, higher = more signal, called active from +8 up or from −8 down.
Assay [6] concerns the target Streptavidin (Streptomyces avidinii) (UniProt P22629). As to the kind of experiment: compounds binding control protein streptavidin – biophysical, small-molecule microarray, 635/667 nm fluorescence, artefact control for SMM compound annotation, primary screen (AID 1147).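 Further: signal reflects streptavidin binding to arrayed compounds as a control protein.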 The note with it: higher = more signal.
Assay [7] can be described thus: probe aInhba binding on compound microarray – biochemical, small-molecule microarray, 635/667 nm fluorescence, primary screen (AID 1148).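 Further: score merges 667nm spot fluorescence with signal-to-noise for antibody binding to printed compounds.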 As to conditions: higher = more signal.
For assay [8], the target named is Torsin-1A (Homo sapiens) (UniProt O14656). As to the kind of experiment: TOR1A wild-type binding on microarray – cell lysate, small-molecule microarray, lysate, 635/667 nm, primary screen (AID 1149). As to conditions: COS7 hTOR1A-WT lysate, 635 nm fluorescence, higher = more signal.
Assay [9] has the same target. The assay can be described thus: torsin A mutant lysate binding on microarrays – cell lysate, small-molecule microarray, COS7 lysate, 635/667 nm fluorescence, primary screen (AID 1150).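 Further: score pools 667 nm emission and signal to noise measuring lysate protein binding.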 The note with it: COS7 hTOR1A mutant lysate, 635 nm fluorescence, higher = more signal.
Assay [10] has as its system Sonic hedgehog protein (Shh). The assay can be described thus: Sonic hedgehog microarray binding compounds – biochemical, small-molecule microarray, 635/667 nm fluorescence, primary screen (AID 1151).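 Further: Shh protein binding to compounds spotted on small-molecule microarray slides; score combines spot fluorescence intensity with signal-to-noise across triplicate slides.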 As to conditions: 635 nm fluorescence, higher = more signal.
A short description of assay [11]: optical density shifts of acrAB sulA E. coli – strain DRC41, OD650, 48 h, E. coli filamentation inducer project, primary screen (AID 1152).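 Further: E. coli MC1000 strain DRC41 lacking acrAB efflux pump and sulA.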 As to conditions: higher = more signal, called active from +8 up or from −8 down.
The nature of assay [12]: probe aLefty1 binding on compound microarray – biochemical, small-molecule microarray, 635/667 nm fluorescence, primary screen (AID 1153).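 Further: score merges spot fluorescence with signal-to-noise ratio from the scanned slide images.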 As to conditions: higher = more signal.
A short description of assay [13]: plasmodial surface anion channel blockers, osmotic lysis – cell-based, P. falciparum Indochina, OD700, 1 h, primary screen (AID 1154). As to conditions: P. falciparum Indochina infected RBC osmotic lysis, higher = more signal, called active from +8 up or from −8 down.
Assay [14] in a line: plasmodial surface anion channel blockers, osmotic lysis – cell-based, P. falciparum Indochina, OD700, 2 h, primary screen (AID 1155).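 Further: lysis reports solute entry through the parasite surface anion channel PSAC.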 The note with it: P. falciparum Indochina infected erythrocytes, higher = more signal, called active from +8 up or from −8 down.
Assay [15] is described as follows: changes in parasitized red cell lysis, either direction – P. falciparum Indochina, OD700, 3 h, PSAC antagonist project, primary screen (AID 1156). The note with it: P. falciparum-infected erythrocytes, osmotic lysis, higher = more signal, called active from +8 up or from −8 down.
Assay [16] is described as follows: plasmodial surface anion channel blockers, osmotic lysis – cell-based, P. falciparum Indochina, OD700, 18 h, primary screen (AID 1157). The note with it: P. falciparum Indochina infected erythrocytes, osmotic lysis OD700, 18 h; higher = more signal, called active from +8 up or from −8 down.
A short description of assay [17]: S6 kinase pathway phospho-S6 level changes – cell-based, A549, cytoblot, luminescence, serum-stimulated, primary screen (AID 1158).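 Further: serum-stimulated A549 lung adenocarcinoma cells; signal is phosphorylated S6 detected by cytoblot immunostaining with HRP secondary.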 As to conditions: 5 h, higher = more signal.
The target in assay [18] is NADPH oxidase 2 (Homo sapiens) (UniProt P04839). The assay can be described thus: compounds shifting NOX2 Amplex Red fluorescence – cell-based, HEK293-NOX2, PMA-stimulated, NOX inhibitor project, primary screen (AID 1159). Further: test concentration not given here. As to conditions: 45 min, higher = more signal, called active from +8 up or from −8 down.
Assay [19] concerns the target NADPH oxidase 4 (Homo sapiens) (UniProt Q9NPH5). The assay can be described thus: compounds shifting NOX4 Amplex Red fluorescence – cell-based, HEK293-NOX4, tetracycline-induced, NOX inhibitor project, primary screen (AID 1160). The note with it: HEK293-NOX4, Amplex Red H2O2 fluorescence, 45 min; higher = more signal, called active from +8 up or from −8 down.
Assay [20] addresses NADPH oxidase 5 (Homo sapiens) (UniProt Q96PH1). As to the kind of experiment: compounds shifting NOX5 Amplex Red fluorescence – cell-based, HEK293-NOX5, NOX inhibitor project, primary screen (AID 1161). The note with it: HEK293-NOX5, ionomycin, 45 min, higher = more signal.

Calls of active or inactive are those of the source. Unless noted, how the calls were made is not given here.

Chain of NADPH oxidase 2 (Homo sapiens) (P04839 whole entry, looked up): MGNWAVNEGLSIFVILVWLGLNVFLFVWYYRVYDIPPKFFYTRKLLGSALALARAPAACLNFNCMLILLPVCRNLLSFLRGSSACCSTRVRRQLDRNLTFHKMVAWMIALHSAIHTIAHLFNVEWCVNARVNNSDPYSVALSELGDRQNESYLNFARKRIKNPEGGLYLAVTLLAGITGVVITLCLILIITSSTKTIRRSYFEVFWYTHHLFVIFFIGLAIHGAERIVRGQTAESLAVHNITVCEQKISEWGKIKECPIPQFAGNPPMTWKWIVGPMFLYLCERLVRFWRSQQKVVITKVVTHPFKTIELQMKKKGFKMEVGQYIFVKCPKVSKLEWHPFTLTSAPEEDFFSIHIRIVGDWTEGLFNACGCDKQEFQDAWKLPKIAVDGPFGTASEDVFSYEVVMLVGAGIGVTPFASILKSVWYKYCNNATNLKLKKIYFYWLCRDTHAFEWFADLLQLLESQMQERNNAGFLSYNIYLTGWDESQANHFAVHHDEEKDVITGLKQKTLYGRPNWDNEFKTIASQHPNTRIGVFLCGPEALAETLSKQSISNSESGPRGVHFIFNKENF
Chain of NADPH oxidase 4 (Homo sapiens) (Q9NPH5 whole entry, looked up): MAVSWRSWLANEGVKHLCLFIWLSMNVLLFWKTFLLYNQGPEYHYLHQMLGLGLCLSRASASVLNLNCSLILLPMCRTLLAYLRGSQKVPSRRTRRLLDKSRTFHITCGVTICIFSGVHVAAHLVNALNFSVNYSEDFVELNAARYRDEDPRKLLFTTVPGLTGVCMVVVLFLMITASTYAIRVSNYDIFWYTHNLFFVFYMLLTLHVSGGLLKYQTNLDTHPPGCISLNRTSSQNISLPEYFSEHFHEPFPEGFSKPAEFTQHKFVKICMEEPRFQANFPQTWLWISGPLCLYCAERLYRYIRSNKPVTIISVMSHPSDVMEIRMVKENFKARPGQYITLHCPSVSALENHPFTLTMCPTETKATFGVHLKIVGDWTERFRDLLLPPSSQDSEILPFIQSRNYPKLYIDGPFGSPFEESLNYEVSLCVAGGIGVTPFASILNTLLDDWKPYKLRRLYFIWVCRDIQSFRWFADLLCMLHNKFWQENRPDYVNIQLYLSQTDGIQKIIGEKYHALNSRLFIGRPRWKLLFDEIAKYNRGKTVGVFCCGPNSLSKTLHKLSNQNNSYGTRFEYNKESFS
Chain of Torsin-1A (Homo sapiens) (O14656 whole entry, looked up): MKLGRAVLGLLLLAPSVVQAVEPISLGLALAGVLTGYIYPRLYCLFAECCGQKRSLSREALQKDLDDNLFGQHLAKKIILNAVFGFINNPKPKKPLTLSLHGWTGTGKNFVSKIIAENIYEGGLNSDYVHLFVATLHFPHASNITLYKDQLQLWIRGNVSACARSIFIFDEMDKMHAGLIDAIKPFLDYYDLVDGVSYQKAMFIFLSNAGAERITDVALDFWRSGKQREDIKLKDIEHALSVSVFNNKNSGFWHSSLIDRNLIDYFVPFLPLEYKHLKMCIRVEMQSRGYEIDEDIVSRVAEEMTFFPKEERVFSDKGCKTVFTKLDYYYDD
Chain of Streptavidin (Streptomyces avidinii) (P22629 whole entry, looked up): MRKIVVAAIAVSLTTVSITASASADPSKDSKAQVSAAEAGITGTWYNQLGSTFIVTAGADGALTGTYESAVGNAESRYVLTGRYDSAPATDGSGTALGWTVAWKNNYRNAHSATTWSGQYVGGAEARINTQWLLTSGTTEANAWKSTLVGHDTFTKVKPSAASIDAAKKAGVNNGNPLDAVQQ
Chain of NADPH oxidase 5 (Homo sapiens) (Q96PH1 whole entry, looked up): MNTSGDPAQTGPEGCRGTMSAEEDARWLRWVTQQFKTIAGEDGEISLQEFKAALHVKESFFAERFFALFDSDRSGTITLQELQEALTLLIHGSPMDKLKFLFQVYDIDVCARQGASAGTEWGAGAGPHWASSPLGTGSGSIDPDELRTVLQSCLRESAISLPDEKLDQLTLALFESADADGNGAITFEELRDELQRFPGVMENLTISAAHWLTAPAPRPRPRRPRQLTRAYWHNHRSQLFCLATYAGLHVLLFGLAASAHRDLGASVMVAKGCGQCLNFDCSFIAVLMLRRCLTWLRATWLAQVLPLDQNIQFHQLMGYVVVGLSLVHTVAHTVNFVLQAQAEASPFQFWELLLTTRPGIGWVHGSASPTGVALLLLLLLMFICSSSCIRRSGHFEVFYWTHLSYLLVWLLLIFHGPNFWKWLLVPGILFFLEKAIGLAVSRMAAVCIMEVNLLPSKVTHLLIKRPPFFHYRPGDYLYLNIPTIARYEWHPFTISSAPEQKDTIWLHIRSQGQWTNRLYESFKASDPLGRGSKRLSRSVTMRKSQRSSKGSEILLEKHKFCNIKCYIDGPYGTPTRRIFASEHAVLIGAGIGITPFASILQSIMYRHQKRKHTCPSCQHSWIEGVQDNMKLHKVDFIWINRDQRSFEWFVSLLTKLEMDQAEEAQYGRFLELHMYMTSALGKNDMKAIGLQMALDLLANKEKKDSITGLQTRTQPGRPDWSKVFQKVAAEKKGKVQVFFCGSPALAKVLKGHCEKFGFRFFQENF

Regarding `CC1CC/C=C\[C@H]2OC34C=CCN(C(C)C)C(=O)[C@H]3N(CCCO)C(=O)[C@@H]4C2C(=O)O1` (stereo not given in full), the composite z-score in assay [1] is -0.439; in [6] it was -1.47; in assay [7], 0.095; in the assay with Torsin-1A (Homo sapiens) [8], 1.72; in the assay with Torsin-1A (Homo sapiens) [9], -1.29; in [10] it was 0.533. In assay [12], the composite z-score was -0.0536. Also, the z-score was -1.03 (inactive) in [2]; 1.15 (inactive) in assay [3]; 0.601 (inactive) in assay [4]; 0.371 (inactive) in assay [5]; 0.658 (inactive) in assay [11]; 0.0261 (inactive) in [13]. For the same compound, the z-score in assay [14] was -0.0331 (inactive); in assay [15], -0.0769 (inactive); in assay [16], -0.207 (inactive); in assay [17], -0.251; in assay [18], 1.57 (inactive); in assay [19], 0.213 (inactive). Further, the z-score in assay [20] worked out at 2.02.
For `COC(=O)C1(C)C=C2C(=C(c3ccccc3)C(=O)C2C)CN1` (stereo not given), the composite z-score was 0.0106 in assay [1]; -0.153 in assay [6]; 0.12 in [7]; -0.366 in the assay with Torsin-1A (Homo sapiens) [8]; -0.367 in the assay with Torsin-1A (Homo sapiens) [9]; -0.593 in assay [10]. The compound also had a composite z-score in assay [12] of 0.22. Also, the z-score was -0.266 (inactive) in assay [2]; -0.426 (inactive) in [3]; 0.593 (inactive) in assay [4]; -0.0287 (inactive) in assay [5]; -1.47 (inactive) in [11]; 0.585 (inactive) in [13]. The z-score in [14] is 0.196 (inactive); in assay [15], 0.745 (inactive); in [16] it was 0.543 (inactive); in [17], -0.387; in assay [18], 0.512 (inactive); in [19] it was -2.49 (inactive). Besides, the z-score in assay [20] was -2.34.
In the case of `COCCCNC(=O)[C@]1(CCC(=O)OC(C)(C)C)N=C(c2ccc(OCCCO)cc2)O[C@@H]1c1ccccc1N=[N+]=[N-]`, the composite z-score in [1] was 0.951; in assay [6] it was 1.45; in assay [7], 0.283; in the assay with Torsin-1A (Homo sapiens) [8], 1.54; with Torsin-1A (Homo sapiens) [9], 1.1; in assay [10], -0.2. Further, the composite z-score in assay [12] turned out to be 0.483. Besides, the z-score is -1.41 (inactive) in assay [2]; -1.67 (inactive) in assay [3]; -0.482 (inactive) in assay [4]; -0.478 (inactive) in assay [5]; 0.734 (inactive) in [11]; 32.7 (active) in assay [13]. The z-score was 29.9 (active) in assay [14]; 4.05 (inactive) in assay [15]; 7.68 (inactive) in assay [16]; 0.0838 in assay [17]; -2.44 (inactive) in assay [18]; 1.59 (inactive) in assay [19]. The z-score in [20] is -2.19.
Consider `COc1ccc(O[C@H]2C=C[C@@H](c3ccccc3)O[C@@H]2COC(=O)N2CCCCC2)cc1`, for which the composite z-score in [1] is -0.19; in assay [6], -0.221; in assay [7] it was -0.108; with Torsin-1A (Homo sapiens) [8], 0.205; in the assay with Torsin-1A (Homo sapiens) [9] it was 0.125; in assay [10], 0.147. The composite z-score in assay [12] was determined as 0.174. Besides, the z-score in assay [2] is -0.259 (inactive); in assay [3], 0.615 (inactive); in assay [4], 0.929 (inactive); in assay [5] it was 0.197 (inactive); in assay [11], 0.309 (inactive); in assay [13] it was 2 (inactive). Moreover, the z-score in assay [14] is -0.213 (inactive); in assay [15], -0.0257 (inactive); in assay [16] it was -0.169 (inactive); in [17], -0.428; in assay [18], -0.138 (inactive); in [19] it was 0.334 (inactive). In assay [20], the z-score was -1.71.
